# TRPM1 prom inh: inhibitors of MITF-driven TRPM1 promoter in melanoma cells; SK-MEL-5 TRPM1 promoter luciferase, 24 h; inhibition, % at 12.5 µM; 330,000 compounds, 0.83% hits; AID 488899;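 active = mean inhibition across replicates of 60% or more, whatever share of single replicates reaches that level; inconclusive = some that reach 60%, reason not given; inactive = mean inhibition across replicates below 60%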
# TWEAK Fn14 block: inhibitors of TWEAK-Fn14 interaction signaling; TWEAK-stimulated Fn14 reporter cells, luciferase luminescence, 8 h; inhibition, % at 10 µM; 360,000 compounds, 2% hits; AID 1159606; in the data active = inhibition above about 50%
# Peg3 promoter: inhibitors of Peg3 promoter; HeLa PEG-Prom luciferase reporter, luminescence, overnight; 360,000 compounds, 1.7% hits; inhibition, % at 20 µM;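 active = inhibition of at least 50% at 20 µM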
# EBV LMP1 NFkB: reduces LMP1-driven NF-kappaB luciferase signal | inhibition, % at 12.5 µM | 350,000 compounds, 0.69% hits | LMP1-induced NF-kappaB luciferase reporter cells, luminescence | AID 504558; in the data active = inhibition above about 41%; inconclusive = no clear call, values can overlap the other calls
# TROY signal inh: TROY signaling inhibition; Q293 LMP1-TROYcd NF-kB luciferase reporter, 4 h; inhibition, % at 10 µM; 360,000 compounds, 0.98% hits; AID 1347056;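 active = compounds whose plate-normalised and pattern-corrected inhibition of the luciferase reporter signal at the single screening dose is 50% or more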
# Shn3 inh set2: reduces Shn3 3'UTR luciferase signal in osteoblasts; AID 588674; Clone20 osteoblast Shn3 3'UTR firefly luciferase, 24 h; 360,000 compounds, 0.52% hits; inhibition, % at 12.5 µM;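 active = mean inhibition of at least 75% with every replicate also reaching 75%; inconclusive = mean inhibition at least 75% but some replicate below; inactive = mean inhibition below 75%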
# Numbers stand for hits; n = inactive; u = inconclusive; x = no result shown. The list is not random: actives were taken first. Their share in the collection is about 4.1%.
SMILES,TRPM1 prom inh,TWEAK Fn14 block,Peg3 promoter,EBV LMP1 NFkB,TROY signal inh,Shn3 inh set2
Cc1cnc2c(c1)C(=O)c1ccccc1-2,n,n,n,n,n,n
COc1cc2ncnc(N[C@H](C)c3ccccc3)c2cc1OC,n,n,n,n,n,89.5
Cn1c(Cc2cccs2)nnc1SCC(=O)Nc1ccc(F)cc1F,n,n,n,n,n,n
O=C(c1ccc(Cl)cc1)c1c[nH]c(C(=O)C(Cl)(Cl)Cl)c1,n,n,58,n,n,n
COC(=S)Nc1cccc(C(F)(F)F)c1,n,n,n,n,n,n
COc1cc(OC)c(OC)cc1CNC(=O)c1cccc(S(=O)(=O)N2CCc3ccccc3C2)c1,n,81,n,n,51,u
COC(=O)c1c(NC(=O)C(Cl)Cl)sc2c1C(C(=O)OC)CC2 (stereo not drawn),u,n,80.5,n,n,n
O=C(O)c1nnn(-c2cccc(C(F)(F)F)c2)c1-c1ccccc1,n,n,n,n,n,n
COc1ccc(C(=O)NN(C)c2nc(C(F)(F)F)nc3ccccc23)cc1,n,52,n,n,55,n
CSc1ccc(/C=C(\C#N)C(=O)NC2CCCCC2C)cc1 (stereo not drawn),n,n,n,n,n,n
CCOc1ccccc1NC(=O)/C(C#N)=C/c1c(C)nn(-c2ccc(F)cc2)c1Cl,n,n,n,n,n,n
O=C(Nc1ccc(Br)cc1)C1CCCN(C2=NS(=O)(=O)c3ccccc32)C1 (stereo not drawn),n,n,n,n,n,n
O=C(NCc1nc2ccccc2[nH]1)C1=C[C@@H](c2ccc(Br)cc2)C[C@@H](OCc2ccc(CO)cc2)O1,n,n,n,n,n,n
COc1cccc(C(=O)O/N=C(\N)c2ccncc2)c1OC,n,n,n,n,n,n
O=C(NCc1cccs1)c1nc2c(nnn2Cc2ccccc2Cl)c(=O)[nH]1,76,96,104,76,83,n
CCn1cc([N+](=O)[O-])c(C(=O)Nc2ccn(Cc3ccccc3F)n2)n1,n,n,n,n,n,n
CC(C)N(C(=S)Nc1cc(S(=O)(=O)N2CCOCC2)ccc1Cl)c1ccccc1,n,n,n,n,n,n
Cc1ccnc(NC(=O)c2ccc(OCC3CCCO3)cc2)c1 (stereo not drawn),n,82.7,n,45.2,56.8,n
CCOc1ccc(N(C)S(=O)(=O)c2cc(-c3cc(C)no3)ccc2CC)cc1,n,72,n,n,n,n
O=C(c1cccc(F)c1)N1CCN(c2cccc(Cl)c2)CC1,n,n,n,45,n,n
COc1ccc(C(=O)N2CCN(c3ncccn3)CC2)cc1[N+](=O)[O-],n,n,n,n,n,n
CCN1C(=O)/C(=C/N(C)C)c2ccccc21,n,n,57.4,n,n,n
Cc1cc(Cl)c(S(=O)(=O)N2CCN(c3ccccn3)CC2)cc1OCC(=O)NC1CCCCC1,n,63,n,n,53,n
CCCCN(C)C(=O)Cn1nc(Cc2ccncc2)c2ccccc2c1=O,n,n,n,n,n,n
CC(=O)Nc1cccc(-c2ccnc3c2CC(C)(C(=O)Nc2ccccc2)O3)c1 (stereo not drawn),x,n,n,x,n,n
SMILES,TRPM1 prom inh,TWEAK Fn14 block,Peg3 promoter,EBV LMP1 NFkB,TROY signal inh,Shn3 inh set2
COC(=O)c1ccc(N2CCC(c3cc(-c4ccc(OC)cc4)n[nH]3)CC2)c([N+](=O)[O-])c1,n,n,n,n,n,n
CCOC(=O)c1c(-c2ccccc2)oc2cc(CN(C)C)c(O)c(CN(C)C)c12,n,n,67.8,n,n,94.3
O=C(Nc1cccc(Cl)c1)C1C2CCC3C(CCC21)C3(Cl)Cl (stereo not drawn),n,62,n,n,n,n
Cc1ccc(S(=O)(=O)N2[C@@H](c3ccc(Cl)cc3)C(C(=O)O)=CC[C@H]2c2ccc(Cl)c(Cl)c2)cc1,n,n,n,n,63,n
COc1ccccc1-c1cn[nH]c1-c1ccc(OCc2ccccc2)cc1O,n,n,n,n,n,n
O=C(O)CSc1cc(NS(=O)(=O)c2cccc([N+](=O)[O-])c2)c2ccccc2c1O,76,91,n,n,62,n
Cc1onc(C(=O)N2CCC(C(N)=O)CC2)c1-c1ccccc1Cl,n,87,n,n,n,n
Cc1cc(=O)n2c3c(c4c(cc13)c(CN(C)C)cc(=O)n4C)OC2,n,n,n,n,52.2,n
Cc1ccc(-c2nc3sc(C(N)=O)c(N)c3c3c2CCCC3)cc1,n,n,n,n,n,n
Cc1ccc2ncnc(Nc3ccccc3)c2c1,n,n,n,n,n,n
O=C1OC(c2ccccc2)(c2cc(Br)c(O)c(Br)c2)c2ccccc21 (stereo not drawn),n,n,n,n,53,n
CSc1nc(N)c2cn[nH]c2n1,n,n,n,n,n,n
COc1ccc(C(O)c2nc(-c3cc(F)cc(F)c3)cs2)cc1 (stereo not drawn),x,n,n,x,n,n
O=C(NCC1CCN(Cc2ccc(Cl)cc2)CC1)C1CCCN(c2ncnc3c2nc2n3CCCCC2)C1 (stereo not drawn),n,n,51,n,n,n
CC(=O)Nc1ccc(Sc2ccc([N+](=O)[O-])o2)cc1,95,95,97,n,n,99
C=CC[n+]1c(-c2ccc(OCC)cc2)csc1NNC(=O)Nc1ccccc1,n,n,n,n,n,88.0
COc1ccc2c(c1)OC(=O)CC2c1cc(OC)c(OC)c(OC)c1 (stereo not drawn),n,n,n,89,n,n
COc1ccccc1C(C[N+](=O)[O-])c1c(N)n(C)c(=O)n(C)c1=O (stereo not drawn),x,52.0,104.3,x,n,n
CCCCn1c(CN(C)Cc2ccccc2)nc2c1c(=O)n(C)c(=O)n2C,n,n,n,n,n,87
O=C(/C=C/Sc1ccc(C(F)(F)F)cn1)c1ccccc1,n,60,96,n,n,n
COc1ccc(S(=O)(=O)Nc2cc3c4c(c2)C(C)C(=O)N4CCC3)cc1OC (stereo not drawn),n,n,n,n,n,n
CCN(CC)c1ccc(N=Cc2ccc(N(CC)CC)cc2O)cc1,n,n,n,n,n,n
O=C(Nc1cc(S(=O)(=O)N2CCOCC2)ccc1Cl)c1ccncc1,n,n,n,69,n,n
OC(C1=CC(=Cc2ccncc2)c2ccccc21)c1ccncc1 (stereo not drawn),n,55,n,n,n,n
C/C(=N\NC(=S)Nc1cc(S(=O)(=O)N2CCOCC2)ccc1Cl)c1ccccc1F,n,n,53,n,n,n
Cc1cccn2c(=O)nc(SCC(=O)NC3CCCCC3)nc12,n,n,n,n,n,n
